The full list was thinned out, with hits kept by preference.
HIV RNase H inh: inhibitors of HIV-1 reverse transcriptase RNase H; P04585; RT-RNase H RNA/DNA duplex cleavage, fluorescence; inhibition, % at 10 µM; 65,000 tested, 1.9% active; AID 565; in the data active = inhibition above about 50%
Active calls of the source: *.

SMILES	HIV RNase H inh
COc1ccc(-c2noc(-c3ccccc3F)n2)cc1	-11.7
O=C(c1ccco1)N(Cc1cc2ccccc2[nH]c1=O)C1CCCCC1	0.2
CCOC(=O)N1CCC(NS(=O)(=O)c2cc(Br)cc3c2N(C(=O)CC)CC3)CC1	-5.3
CC1CCN(S(=O)(=O)c2ccc(NC(=O)CN3CCN(c4ccccc4)CC3)cc2)CC1	36.1
COc1ccc2c3c(cccc13)NN=C2C	56.6*
CCOc1cc(S(=O)(=O)n2nc(C)cc2C)ccc1F	-28.4
COc1ccc(-c2cn3c(C)c(C(=O)Nc4cccc(C)n4)sc3n2)cc1	51.5*
CC1CCc2c(sc(N)c2C(N)=O)C1 (stereo not drawn)	64.6*
CCn1c(=O)c(C(=O)Nc2nc3ccccc3[nH]2)c(O)c2ccccc21	74.5*
COc1cccc(N=Cc2ccc(O)cc2O)c1	53.4*
O=C(c1cccc(Cl)c1)N1CCN(C(=O)c2ccco2)CC1	-7.6
c1nc(NCCN2CCOCC2)c2sc3nc(N4CCOCC4)c4c(c3c2n1)CCC4	-29.4
CC(Oc1ccccc1)C(=O)NC1CC(C)(C)NC(C)(C)C1 (stereo not drawn)	-3.7
Cc1noc(C)c1C(=O)OCC(=O)c1c(N)n(CC(C)C)c(=O)n(C)c1=O	1.7
O=C(O)CCC(=O)OCC1CCCO1 (stereo not drawn)	-5.5
COc1ccc(Oc2nc(Oc3ccc(OC)cc3)nc(Oc3ccc(OC)cc3)n2)cc1	57.0*
C=CCN(CC=C)Cc1c[nH]c2ccccc12	-0.7
CCOC(=O)/C=C/S(=O)(=O)c1ccc(NC(C)=O)cc1	50.3*
COC(=O)c1ccc(Cn2cnc3c(cnn3-c3ccc(Cl)cc3)c2=O)o1	-13.2
Cc1onc(-c2ccccc2)c1C(=O)Nc1nnc(N(C)Cc2ccccc2)s1	-1.8
Cn1c(Cn2cnc3ccccc32)nnc1SCC(=O)CC(=O)Nc1ccccc1	-5.0
COc1cccc(-c2nc(CS(=O)CC(=O)NCc3ccccc3)c(C)o2)c1 (stereo not drawn)	-6.2
O=C(O)c1cccc(C(=O)O)n1	16.5
COc1cccc(NC(=O)N2CCN(Cc3nc4ccccc4c(=O)[nH]3)CC2)c1	-0.2
COCc1cc(C)c(C#N)c(=S)[nH]1	37.1
SMILES	HIV RNase H inh
O=C(NCc1nnc(SCC(=O)N2CCC(Cc3ccccc3)CC2)o1)c1ccccc1F	-35.8
COc1ccc2nc(NC(=O)CCc3nc(-c4ccccc4F)no3)sc2c1	14.9
S=C1SCN(Cc2ccccn2)CN1Cc1ccco1	52.3*
CNc1nc(C)c(C(=O)OCc2ccccc2)s1	-28.3
COc1ccc2c(c1)c(=O)cc(C)n2CC(=O)NCc1ccco1	-5.7
CCOc1ccc(C2C(C#N)=C(N)Oc3cc(C)n(CCN(C)C)c(=O)c32)cc1OCC (stereo not drawn)	11.6
O=C(NCC(=O)N(c1ccccc1)C(C(=O)NCC1CCCO1)c1ccccc1)c1ccco1 (stereo not drawn)	-7.1
Cc1c(Cl)cccc1-n1nnnc1-c1cccs1	-56.1
COc1cccc(C(=O)OCc2ccccc2C#N)c1O	-37.9
COc1ccc(C(c2nnnn2C2CCCCC2)N2CCN(c3ccccc3)CC2)cc1 (stereo not drawn)	8.4
COc1ccccc1C(=O)NCCc1nc2ccccc2[nH]1	-3.1
CCCCc1nc2ccccc2c(=O)n1NC(=O)c1c(O)c2c(n(CC(C)C)c1=O)CCCC2	51.7*
CC(C)C1Cc2c(C#N)c(N)sc(=S)c2CO1 (stereo not drawn)	21.1
CC(C)CC1(C)NC(=O)N(CCN2C(=O)c3ccccc3C2=O)C1=O (stereo not drawn)	-17.4
COc1ccc(-c2ccc(-c3noc(-c4ccccc4F)n3)c(OC)n2)cc1	54.2*
Cc1ccccc1NC(=O)c1c(O)c2cccc3c2n(c1=O)CCC3	0.7
Cc1ccc(-c2nnn(CC(=O)NCC3COCCO3)n2)o1 (stereo not drawn)	-1.6
O=C(O)CSc1nc2ccccc2o1	7.4
COc1ccc(-n2ncc3c(N4CCN(c5cccc(C)c5C)CC4)ncnc32)cc1	83.6*
CC(NCc1ccco1)C(=O)N1CCc2ccccc2C1 (stereo not drawn)	-1.2
CCOc1ccccc1-c1nc(-c2ccc(NC(=O)c3ccc(Br)o3)cc2)no1	6.7
Oc1ccc(C=Nc2cccc3ncccc23)c(O)c1	1.4
COCCn1c(SCC(=O)N2CCN(c3ccccc3)CC2)nc2c(c1=O)SC(C)C2 (stereo not drawn)	-5.2
CC(=O)Nc1ccc(NC(=O)CNS(=O)(=O)c2ccc(C)cc2)cc1	0.6
COc1ccc(-n2nc3cc(C)c(NC(=O)c4cccnc4)cc3n2)cc1	-9.0
CCOC(=O)C(C)Sc1nc(-c2ccco2)cc(C(F)(F)F)c1C#N (stereo not drawn)	7.8
CC1=Nn2c(nnc2-c2n[nH]c3c2CCC3)SC1	-4.7
CCOC(=O)C1(Cc2ccc(O)cc2)NC(c2ccco2)C2C(=O)N(c3ccccc3F)C(=O)C21 (stereo not drawn)	4.1
COC(=O)c1ccc(CSc2nc3ccccc3c(=O)n2Cc2ccco2)o1	-52.0
